The list is not random: actives were taken first. Their share in the collection is about 11%.
JMJD2A Tudor: JMJD2A Tudor domain (human) inhibition; Potency, µM (series often up to 114 µM), for inactives: at the top dose activity change, negative = inhibition, usual class: inhibitors; O75164; AlphaScreen JMJD2A-Tudor / H3K4me3 peptide binding; hit rate 4.4% among 390,000; further: on the % scale 0 is the no-effect control and ±100 the full control effect; nearly all actives have a fitted effect of over 50% in size
L3MBTL1 block: inhibitors of human L3MBTL1. AID 485360. hit rate 0.66% among 230,000. AlphaScreen L3MBTL1–H3K9me1 peptide binding. Potency, µM (doses to about 57.1 µM), for the others: at the highest dose activity, negative = inhibition, most hits filed as inhibitors. Q9Y468; further: on the % scale 0 is the no-effect control and ±100 the full control effect; nearly all actives have a fitted effect of over 60% in size
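AlphaScreen assay: L3MBTL1 (50 nM final) was preincubated 30 min at room temperature with biotinylated H3(1-15)K9me1 peptide (75 nM final), then 30 min with library compounds; streptavidin donor and nickel chelate acceptor beads (10 ug/mL final) added, 30 min dark.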
G9a block: blocks human histone lysine methyltransferase G9a; Q96KQ7; G9a H3K9 monomethylation, AlphaScreen, 2 h; Potency, µM (highest dose often 102 µM), for inactives: at the highest dose activity, negative = inhibition, usual class: inhibitors; hit rate 8.8% among 350,000; AID 504332; further: on the % scale 0 is the no-effect control and ±100 the full control effect; nearly all actives have a fitted effect of over 75% in size
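Enzyme 20 nM + cpd, 15 min RT; add b-H3K9 pep 500 nM / SAM 20 uM; 2 h RT; anti-H3K9me1 Ab 0.5 ug/mL + SA donor / anti-rabbit acceptor beads 20 ug/mL each, 10 min; AlphaScreen read.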
BAZ2B block: blocks human BAZ2B; AID 504333; Q9UIF8; hit rate 4.4% among 360,000; AlphaScreen BAZ2B-H3K14Ac peptide displacement; Potency, µM (doses to about 114 µM), for inactives: at the top dose activity change, negative = inhibition, actives largely listed as inhibitors; further: on the % scale 0 is the no-effect control and ±100 the full control effect; nearly all actives have a fitted effect of over 60% in size
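Inhibition is scored as reduced AlphaScreen emission. The BAZ2B/b-H3(5-23)K14Ac complex (50 nM each) in PBS pH 7.4, 0.01% Tween-20 meets compound (up to 110 uM) for 30 min at RT before bead addition.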
HP1b chromo inh: inhibitors of HP1-beta chromodomain binding to methylated histone tails | AlphaScreen HP1-beta / biotin-H3K9me3 peptide binding | Potency, µM (series often up to 114 µM), without a hit: at the highest dose activity change, negative = inhibition, usual class: inhibitors | AID 540317 | hit rate 0.56% among 390,000 | P83916; further: nearly all actives have a fitted effect of over 70% in size
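AlphaScreen: HP1-beta (50 nM) preformed 30 min with biotin-H3(1-18)K9me3 peptide (50 nM) in PBS pH 7.4, 0.01% Tween-20. Compound added for 30 min at RT, then streptavidin donor/nickel chelate acceptor beads (10 ug/mL) for 30 min.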
Active calls of the source: *; ? = inconclusive; / = not tested or not shown; ! = not active in a repeat; [ ] = dose if it differs, or a comment. The call rests on the fitted dose curve; in most records, active means well fitted inhibition curve with a large enough effect; inconclusive means small, poorly fitted or top-dose-only effect; inactive means no such curve, though single readings can be large or run the other way. Potency means the concentration at half of the fitted maximal effect.

SMILES | JMJD2A Tudor | L3MBTL1 block | G9a block | BAZ2B block | HP1b chromo inh
CCN1CCOC(=O)C1CC(=O)Nc1ccc(C(C)=O)cc1 (configuration not stated) | -2.6% | / | 3.16µM* | ? | 12.3%
O=S(=O)(c1ccc(Oc2ccccc2)cc1)N1CCOCC1 | 7.1% | / | -8.6%[59 µM] | 1.5% | 31.5%
O=C(c1ccccc1)N1CCN(CC(O)Cn2ccc3ccccc32)CC1 (configuration not stated) | ? | / | 11.2µM* | 56.2µM* | ?
CC1CCCN(CCC(=O)c2ccc(Br)cc2)C1 (configuration not stated) | -16.0% | -0.1% | ? | 4.8% | 18.6%
Cc1ccccc1CNC(=O)Cc1csc2ccccc12 | -6.7% | / | -9.1%[59 µM] | -9.0% | 29.3%
COc1ccc(CNC(=O)CN(C(=O)c2ccc(CN3CCOCC3)o2)C2CCCC2)cc1 | -9.8% | -1.3% | 3.55µM* | -2.7% | 30.3%
CCCCn1cnc2c1c(=O)n(C)c(=O)n2C | -13.5% | 9.4% | 6.4%[59 µM] | -2.3% | 7.1%
CC(C)(C)OC(=O)CN1C(=O)S/C(=C\c2ccc(-c3cccc(C(=O)O)c3)o2)C1=O | / | ? | 56.2µM* | ? | /
COc1ccc(OC)c(NC2=C(c3ccccc3)C(=O)c3ccccc32)c1 | 12.6µM* | / | 11.2µM* | 5.62µM* | 12.6µM*
O=C(NCc1cccs1)c1ccc2c(c1)N(Cc1ccccc1Cl)C(=O)c1ccccc1S2 | 1.3% | / | -33.3%[59 µM] | 1.6% | 24.9%
Cc1c(N/N=C(\C#N)C(=O)c2ccccc2)c(=O)n(-c2ccccc2)n1C | 56.2µM* | ? | ? | 31.6µM* | 72.6%
Cc1ccc(OCC(=O)N2CCN(S(=O)(=O)c3ccc(Cl)cc3)CC2)c([N+](=O)[O-])n1 | -14.9% | -3.5% | 39.8µM* | -5.6% | 11.5%
COc1cc2c(=O)c(S(=O)(=O)c3ccc(F)cc3)cn(Cc3ccc(Cl)cc3)c2cc1OC | 2.6% | / | 25.4%[59 µM] | 0.8% | 41.7%
CC(=O)NCCNc1ncncc1-c1ccc(N(C)C)cc1 | / | / | 9.2%[0.501 µM] | / | /
COc1ccc(-n2cc(C(=O)c3ccccc3O)cn2)cc1 | 19.9% | / | 77.2% | 22.6% | 49.1%
Cc1ccc(NC(=O)CSc2nncn2C)c(C)c1 | -9.0% | / | 3.8%[59 µM] | 2.3% | 27.6%
CCc1ccc2c(c1)C1(SC(NC(C)=O)=NN1C(C)=O)C(=O)N2CC (configuration not stated) | -16.5% | / | -12.8%[59 µM] | -5.3% | 5.4%
CN(C)CCN1C(=O)C(=O)/C(=C(/O)c2ccc(S(=O)(=O)N3CCOCC3)cc2)C1c1ccccc1 (configuration not stated) | -19.8% | 6.8% | -4.9% | -2.1% | 12.5%
CC(C)(C)c1ccc(C(=O)NC(=S)NCc2ccco2)cc1 | -11.0% | / | -21.7% | -30.4% | -2.6%
Cc1coc2cc3oc(=O)c(CC(=O)NCc4ccccc4)c(C)c3cc12 | -11.3% | / | 3.0%[59 µM] | -11.7% | 27.0%
Cc1ccccc1CN1C(=O)c2ccccc2Sc2ccc(C(=O)NC3CCCCC3)cc21 | -8.3% | / | -3.0%[59 µM] | 4.5% | 8.7%
COc1ccc(-c2nc3ccccn3c2Nc2ccccc2C)cc1 | 56.2µM* | / | / | / | ?
COc1ccccc1C(=O)Nc1nnc(S(=O)(=O)N2CCCCCC2)s1 | 20µM*! | -3.2% | 10µM*! | 7.08µM*! | 48.2%
Nc1ncnc2c1ncn2C1CCCO1 (configuration not stated) | -1.4% | -4.9% | 3.3%[59 µM] | 7.3% | 51.8%
COc1cc(OC)cc(C(=O)NNC(=S)NC2CC2)c1 | 5.9%[57.1 µM] | -6.1% | 56.2µM* | 2.5% | 36.7%
SMILES | JMJD2A Tudor | L3MBTL1 block | G9a block | BAZ2B block | HP1b chromo inh
COc1ccc(C(=O)Oc2ccc(/C=N/Nc3ccc(Cl)c(C(=O)O)c3)cc2OC)cc1 | ? | / | 35.5µM* | 50.1µM* | -10.5%
COc1cccc(NC(=S)N2CCN(c3ccccn3)CC2)c1 | 89.1µM* | 1.7% | -1.0% | -9.8% | 8.0%
CCOc1ccc(C(=O)c2cn(CC(=O)Nc3ccc(Cl)cc3)c3cc4c(cc3c2=O)OCCO4)cc1 | -7.6% | / | 6.1%[59 µM] | -25.7% | 38.3%
CCOC(=O)C(C)Sc1nc2c(c(=O)[nH]c(=O)n2C)n1Cc1ccc(Cl)cc1 (configuration not stated) | -16.9% | 4.9% | 11.2µM* | -1.7% | -24.1%
COCCNC(=S)N(CCc1c(C)[nH]c2ccccc12)Cc1ccco1 | -29.7% | -18.1% | 50.1µM* | ? | 3.5%
COc1ccc(NS(=O)(=O)c2ccc3oc(SC)nc3c2)cc1 | -8.4% | / | 39.8µM* | -0.8% | ?

Assay outcomes: PubChem BioAssay, National Center for Advancing Translational Sciences (NCATS)
